Measured values from PubChem BioAssay AID602342 (Broad Institute, 2012).
The campaign covered roughly 340,000 compounds. About 1,000 (0.29%) were called active. This excerpt belongs to a sample that is enriched for actives. Values without a mark were called inactive.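 The calls were made as follows: active = mean replicate activation score at least 90 and every replicate individually at or above 90; inconclusive = only one of the two criteria met; inactive = neither criterion met.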

Assay: miR-122 Renilla sensor signal increase in Huh7, primary screen, miR-122 inhibitor project, cell-based, single point, plate reader (AID 602342);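 also: higher luciferase means less miR-122 activity so hits act as miR-122 inhibitors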
Conditions: Huh7 miR-122 Renilla luciferase sensor, 48 h, active compounds read high, neutral wells = 0, positive control = 100; at 16.7 µM unless noted

Going from `C[C@H](CO)N1C[C@H](C)[C@H](CN(C)S(C)(=O)=O)Oc2ncc(C3=CCCCC3)cc2C1=O` to `CC(C)NC(=O)Nc1ccc2c(c1)C(=O)N([C@H](C)CO)C[C@@H](C)[C@H](CN(C)S(C)(=O)=O)O2`, the activation (reporter increase) rises from 2.67% to 3.33%.

Going from `CCC(=O)N(C)C[C@H]1Oc2cc(-c3ccc(C)cc3)ccc2S(=O)(=O)N([C@@H](C)CO)C[C@H]1C` to `C[C@@H]1CN([C@@H](C)CO)S(=O)(=O)c2ccc(-c3cccc(C(=O)N(C)C)c3)cc2O[C@@H]1CN(C)C(=O)Nc1ccccc1`, the activation (reporter increase) rises from -15.3% to 18.2%.

Compared with `CO[C@H]1CN(C)C(=O)c2cc(NS(=O)(=O)c3ccccc3)ccc2OC[C@H](C)N(C)C[C@@H]1C`, `CO[C@H]1CN(C)C(=O)c2ccc(NC(=O)Cc3ccccc3)cc2OC[C@@H](C)N(C(C)=O)C[C@H]1C` is lower in activation (reporter increase): 0.654% for the first, -19.6% for the second.

Going from `CNC(=O)C[C@@H]1CC[C@H]2[C@H](COc3ccc(NC(=O)c4cccc(OC)c4)cc3C(=O)N2C)O1` to `CCC(=O)Nc1ccc2c(c1)C(=O)N(C)[C@@H]1CC[C@@H](CC(=O)NCCc3ccccc3)O[C@H]1CO2`, the activation (reporter increase) rises from -50% to -4.08%.

First: C[C@@H]1CCCCO[C@H](CN(C)C(=O)c2ccccc2)[C@H](C)CN([C@H](C)CO)C(=O)c2cc(N(C)C)ccc2O1
Second: COc1ccc(S(=O)(=O)Nc2ccc3c(c2)C(=O)N([C@@H](C)CO)C[C@H](C)[C@@H](CN(C)C(=O)NC(C)C)OCCCC[C@H](C)O3)cc1
The activation (reporter increase) of the first is lower: -6.07% for the first, 15.2% for the second.

Compared with `CN1C[C@H]2[C@@H](c3ccccc31)[C@@H](CO)N2Cc1ccccc1`, `CCC(=O)N1[C@@H](CO)[C@@H]2c3ccccc3N(C(=O)c3ccccc3F)C[C@@H]21` is lower in activation (reporter increase): 2.82% for the first, -12.6% for the second.

Going from `CC(C)NC(=O)N(C)C[C@H]1Oc2ncc(C#CC3CCCCC3)cc2C(=O)N([C@H](C)CO)C[C@@H]1C` to `Cc1noc(C)c1NC(=O)N(C)C[C@H]1OCc2cn(nn2)CCCC(=O)N([C@@H](C)CO)C[C@H]1C`, the activation (reporter increase) rises from -2.95% to 0.754%.

Compared with `C[C@@H]1CN([C@H](C)CO)C(=O)Cc2cc(NS(=O)(=O)c3ccc(F)cc3)ccc2O[C@H]1CN(C)C`, `C[C@H](CO)N1C[C@H](C)[C@H](CN(C)C)Oc2ccc(NC(=O)c3ccncc3)cc2CC1=O` is higher in activation (reporter increase): 4.8% for the first, 5.36% for the second.

Compared with `CC(=O)N1[C@H](CO)[C@H]2c3ccccc3N(C(=O)c3ccc(F)cc3)C[C@H]21`, `O=C(c1cccnc1)N1C[C@H]2[C@@H](c3ccccc31)[C@@H](CO)N2C(=O)Nc1ccccc1F` is higher in activation (reporter increase): -19.2% for the first, -2.82% for the second.

Compared with `O=C(C[C@@H]1C[C@@H]2c3cc(NC(=O)c4ccc5c(c4)OCO5)ccc3O[C@@H]2[C@@H](CO)O1)NCC1CC1`, `COCC(=O)Nc1ccc2c(c1)[C@@H]1C[C@H](CC(=O)NCc3cc(F)ccc3F)O[C@@H](CO)[C@@H]1O2` is higher in activation (reporter increase): -4.14% for the first, 12.6% for the second.

Going from `COc1ccc(NC(=O)N(C)C[C@@H]2Oc3ccc(NC(=O)Cc4cn(C)c5ccccc45)cc3CC(=O)N([C@@H](C)CO)C[C@H]2C)cc1` to `Cc1noc(C)c1NC(=O)Nc1ccc2c(c1)CC(=O)N([C@@H](C)CO)C[C@@H](C)[C@H](CN(C)Cc1ccc(Oc3ccccc3)cc1)O2`, the activation (reporter increase) falls from -1.9% to -3.38%.

Compared with `O=C(C1CCC1)N1C[C@H]2[C@@H](c3ccccc31)[C@@H](CO)N2C(=O)c1ccccc1F`, `CCC(=O)N1[C@H](CO)[C@@H]2c3ccccc3N(S(=O)(=O)c3ccccc3C)C[C@@H]21` is higher in activation (reporter increase): -20% for the first, 0% for the second.

First: Cc1noc(C)c1NC(=O)Nc1ccc2c(c1)C(=O)N([C@H](C)CO)C[C@@H](C)[C@H](CN(C)C(=O)Nc1cccc3ccccc13)OCCCC[C@@H](C)O2
Second: C[C@H](CO)N1C[C@H](C)[C@H](CN(C)C(=O)Nc2cccc3ccccc23)OCCCC[C@H](C)Oc2ccc(NC(=O)Nc3ccc4c(c3)OCO4)cc2C1=O
The activation (reporter increase) of the first is lower: 0.113% for the first, 6.96% for the second.

First: CN1C(=O)c2cc(NC(=O)c3cscn3)ccc2OC[C@@H]2O[C@H](CC(=O)N3CCCCC3)CC[C@H]21
Second: O=C(C[C@@H]1CC[C@@H]2[C@H](COC[C@@H](O)CN2Cc2ccc(F)cc2)O1)NCc1ccncn1
The activation (reporter increase) of the first is lower: 4.63% for the first, 5.81% for the second.

Going from `O=C(C1CCC1)N1CCCCN2[C@H](C1)[C@@H](c1ccc(C#CC3CCCC3)cc1)[C@@H]2CO` to `CN(C[C@@H]1[C@H](c2ccccc2)[C@@H](CO)N1Cc1ccccn1)S(C)(=O)=O`, the activation (reporter increase) rises from -25.6% to 0%.

`C[C@H]1CN([C@@H](C)CO)C(=O)c2cc(N(C)C)ccc2O[C@@H]1CN(C)S(=O)(=O)c1ccc(Cl)cc1` gave an activation (reporter increase) of 47.5%.

In the case of `COCCn1c(SCC(=O)c2[nH]c(C)c(C(C)=O)c2C)nc2ccccc2c1=O`, the activation (reporter increase) is reported as 272% [at 12.5 µM] (active).
With `CC(C)c1cc(C(=O)O)n[nH]1` the activation (reporter increase) was 143% [at 12.5 µM] (active).
In the case of `COc1ccc(OC)c(S(=O)(=O)Nc2cccc(-c3ccc4nncn4n3)c2)c1`, the activation (reporter increase) is reported as 333% [at 12.5 µM] (active).
With `O=C(c1ccccc1F)N1C[C@H]2[C@@H](c3ccccc31)[C@@H](CO)N2C(=O)c1ccc(F)cc1` the activation (reporter increase) was 471% (active).
With `Cc1ccc(S(=O)(=O)Nc2ccc3ncccc3c2)cc1` the activation (reporter increase) was 146% [at 12.5 µM] (active).
With `CCCNc1ncnc2sc(C)c(C)c12` the activation (reporter increase) was 122% [at 12.5 µM] (active).
In the case of `Cc1c(C)c(C)c(S(=O)(=O)NCCc2ccccn2)c(C)c1C`, the activation (reporter increase) is reported as 107% [at 12.5 µM] (active).
For `CC(C)c1cc(C(=O)N/N=C/C(Br)=C/c2ccccc2)n[nH]1`, the activation (reporter increase) was 122% [at 12.5 µM] (active).
For `CC1CCCCC1NC(=O)/C(C#N)=C/C=C/c1ccccc1[N+](=O)[O-]` (stereo unspecified), the activation (reporter increase) was 102% [at 12.5 µM] (active).
In the case of `CCCC(=O)Nc1nc2ccc(NC(=O)c3c(F)c(F)c(OC)c(F)c3F)cc2s1`, the activation (reporter increase) is reported as 143% [at 12.5 µM] (active).
For `COc1ccc(OC)c(-n2cc3c(=O)n(C)c(=O)n(C)c3c2)c1`, the activation (reporter increase) was 102% [at 12.5 µM] (active).
In the case of `COc1ccc(-c2cc(NC(C)=O)c3ncc(-c4cc(OC)c(OC)c(OC)c4)n3c2)cn1`, the activation (reporter increase) is reported as 107% [at 12.5 µM] (active).
With `COc1ccc(C)cc1S(=O)(=O)NC1CCCCC1` the activation (reporter increase) was 375% [at 12.5 µM] (active).
In the case of `O=C(CCc1ccc(S(=O)(=O)NC2CCCCC2)cc1)NCc1ccccc1`, the activation (reporter increase) is reported as 101% [at 12.5 µM] (active).
With `Cc1ccc(S(=O)(=O)NC2CCCCCC2)cc1` the activation (reporter increase) was 106% [at 12.5 µM] (active).
With `CSc1ccc(S(=O)(=O)NC2CCCCC2)cc1` the activation (reporter increase) was 102% [at 12.5 µM] (active).

Compared with `COCCn1c(C)cc(C(=O)CSc2nc3ccccc3c(=O)n2C(C)COC)c1C` (stereo unspecified), `COCCn1c(SCC(=O)Nc2ccc3c(c2)CCC3)nc2ccccc2c1=O` is higher in activation (reporter increase): -1.04% [at 12.5 µM] for the first, 1.43% [at 12.5 µM] for the second.

First: CC(C)c1cc(C(=O)O)on1
Second: Cc1cc(C(=O)N/N=C\C(Br)=C\c2ccccc2)c(C)o1
The activation (reporter increase) of the first is higher: 8.11% [at 12.5 µM] for the first, 1.4% [at 12.5 µM] for the second.

Going from `CCOc1ccc(C(=O)Nc2cccc(-c3ccc4nncn4n3)c2)cc1` to `COc1ccccc1-c1cc(NC(C)=O)c2ncc(-c3ccc(F)cc3)n2c1`, the activation (reporter increase) rises from -5.49% [at 12.5 µM] to 5.94% [at 12.5 µM].

Going from `COc1ccc(OC)c(S(=O)(=O)Nc2c(C)nn(C)c2C)c1` to `COc1ccc(C)cc1S(=O)(=O)Nc1cccc(Cl)c1Cl`, the activation (reporter increase) rises from 21.9% [at 12.5 µM] to 66.7% [at 12.5 µM].

Going from `Cc1ccc(NS(=O)(=O)c2ccc(C(C)(C)C)cc2)cn1` to `O=S(=O)(Nc1ccc(Oc2ncccn2)c(Cl)c1)c1ccc(F)cc1`, the activation (reporter increase) falls from 23.7% [at 12.5 µM] to 8.55% [at 12.5 µM].

Going from `Cc1sc2ncnc(SCC(=O)NC3CCS(=O)(=O)C3)c2c1C` (stereo unspecified) to `Cc1sc2ncnc(SCC(=O)Nc3ccc(CN4CCCC4)cc3)c2c1C`, the activation (reporter increase) rises from -0.478% [at 12.5 µM] to 2.95% [at 12.5 µM].

First: O=S(=O)(NCCc1ccccn1)c1cc(Cl)cc(Cl)c1O
Second: O=S(=O)(/C=C/c1ccccc1)NCCc1ccccn1
The activation (reporter increase) of the first is lower: -4.9% [at 12.5 µM] for the first, 73.3% [at 12.5 µM] for the second.

Going from `O=C(NN=Cc1ccccc1)c1ccccc1` to `Cn1c(=O)c2cn(-c3cccc4ccccc34)cc2n(C)c1=O`, the activation (reporter increase) rises from -2.03% [at 12.5 µM] to -1.8% [at 12.5 µM].

Compared with `O=[N+]([O-])c1ccccc1/C=C/CN1CCCC(CO)C1` (stereo unspecified), `CC1CCCCC1NC(=O)COc1ccc(C#N)cc1` (stereo unspecified) is lower in activation (reporter increase): 4.13% [at 12.5 µM] for the first, -5.71% [at 12.5 µM] for the second.

Compared with `CSc1nc2ccc(NC(=O)c3c(F)cccc3F)cc2s1`, `CC(=O)Nc1ccc2nc(NC(=O)CS(=O)(=O)c3ccc(F)cc3)sc2c1` is higher in activation (reporter increase): -16% [at 12.5 µM] for the first, 5.07% [at 12.5 µM] for the second.

Compared with `COc1cccc(-n2cc3c(c2-c2ccccc2)c(=O)n(C)c(=O)n3C)c1`, `COc1cccc(-c2cnc3c(NC(C)=O)cc(-c4cc(F)ccc4OC)cn23)c1` is higher in activation (reporter increase): 13% [at 12.5 µM] for the first, 36.5% [at 12.5 µM] for the second.

Compared with `Cc1ccc(S(=O)(=O)NC2CCCCCC2)cc1C(N)=O`, `CCOc1ccc(C)cc1S(=O)(=O)NC1CCCCCC1` is higher in activation (reporter increase): 62.2% [at 12.5 µM] for the first, 67.9% [at 12.5 µM] for the second.

Compared with `CC(C)CNS(=O)(=O)c1ccc(CCC(=O)NCc2ccc(Cl)cc2)cc1`, `O=S(=O)(NC1CC1)c1ccc(Cl)cc1` is lower in activation (reporter increase): 15.1% [at 12.5 µM] for the first, -7.11% [at 12.5 µM] for the second.

Compared with `O=S(=O)(NC1CCCC1)c1ccc(-n2cnnn2)cc1`, `CC(C)c1ccc(S(=O)(=O)NC2CCCC2)cc1` is higher in activation (reporter increase): -2.1% [at 12.5 µM] for the first, 51.5% [at 12.5 µM] for the second.

In the case of `Cc1cc(S(=O)(=O)NC2CCCCC2)ccc1OCC(=O)NCc1cccnc1`, the activation (reporter increase) is reported as 72% [at 12.5 µM].
